# Measured values: PubChem BioAssay (NCATS)
# Records with an inconclusive call do not appear. Where a call stands in place of a potency, no number is given. Calls of active or inactive are those of the source. Unless noted, calls come from the whole dose curve; as a rule, active = well fitted curve in the direction sought with a large enough effect; inconclusive = small, poorly fitted or top-dose-only effect, or another doubt; inactive = no such curve, though single readings can be large; an effect the other way counts as inactive or inconclusive.
# Key:
# [1] = test system: Zika virus NS2B-NS3 protease; assay: Primary screen GU AMC qHTS for Zika virus inhibitors (AID 1347154); note: nearly all actives have a fitted effect of over 70% in size
# How it was run: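 Unlinked Zika NS2B hydrophilic domain/NS3 protease domain noncovalent complex (25 nM final) in 10 mM Tris-HCl pH 8.0, 0.01% Tween 20, with AMC peptide substrate. Fluorescence (ex 340, em 450 nm) change over 15 min, room temperature; percent inhibition fitted to 4-parameter Hill equation.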
# [2] = Primary qHTS for small molecule stabilizers of the endoplasmic reticulum resident proteome: Secreted ER Calcium Modulated Protein (SERCaMP) assay (AID 1508630)
# How it was run: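 GLuc-SERCaMP-expressing SH-SY5Y cells, pretreated 16 h with compound, are challenged with thapsigargin to empty ER calcium stores; after 4 h, coelenterazine is added directly to the medium and luminescence is imaged.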
# [3] = molecular target: Cytochrome P450 1A2 (Homo sapiens) (UniProt P05177); assay: p450-cyp1a2 (AID 410; calls by dose curve; note: potency is the fitted concentration of half-maximal effect)
# How it was run: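 Human CYP1A2 (20nM) demethylated Luciferin-ME at its Km (100uM) in 100mM KPO4. After 10 min compound preincubation, NADPH regeneration ran the reaction 60 min at room temperature. Luciferin was read by luminescence, normalized to 57 uM furafylline.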
# [4] = molecular target: Glucocorticoid receptor (Homo sapiens) (UniProt P04150); assay: GR-GFP Redistribution (AID 450;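 active = compounds whose dose series gives a full or clear partial fitted curve of increased nuclear translocation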; note: potency is the fitted concentration of half-maximal effect); conditions: U2OS GR-GFP nuclear translocation, laser cytometry, 2 h
# [5] = molecular target: Glucocorticoid receptor (Homo sapiens) (UniProt P04150); assay: GR-EFC Redistribution (AID 451; calls by dose curve; note: potency is the fitted concentration of half-maximal effect); conditions: CHO-K1 GR-EFC translocation, beta-gal luminescence, 2 h
# How it was run: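 CHO-K1 cells stably expressing nuclear-localized β-gal enzyme acceptor and GR fused C-terminally to the enzyme donor fragment; ligand-driven nuclear translocation restores β-gal by complementation. Compounds titrated up to 46 uM final, 2 h at 37 °C; luminescence read.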
# [6] = molecular target: Cytochrome P450 2C19 (Homo sapiens) (UniProt P33261); assay: qHTS Assay for Inhibitors and Substrates of Cytochrome P450 2C19 (AID 899); note: potency is the fitted concentration of half-maximal effect; nearly all actives have a fitted effect of over 60% in size
# How it was run: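 In 50mM KPO4, the reaction held 5nM enzyme and KM-level (10uM) Luciferin-H EGE; it ran 60 min at 37C after NADPH regeneration and a 10 min compound preincubation. Luminescence values were scaled to 57uM ketoconazole as complete inhibition.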
# [7] = qHTS Assay for Lipid Storage Modulators (AID 1519; calls by dose curve); conditions: Drosophila S3 cells, BODIPY lipid droplet/cell ratio, laser cytometry, cells loaded with oleic acid
# How it was run: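 Cells seeded at 5,000 per well were treated with compounds over a concentration series and loaded with oleic acid (400 uM, as added). Lipid droplet fluorescence (488 nm excitation, 500-530 nm channel) was read by laser-scanning cytometry and normalized to 20 uM Triacsin C.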
# [8] = molecular target: DNA dC->dU-editing enzyme APOBEC-3G (Homo sapiens) (UniProt Q9HC16); assay: qHTS for inhibitors of Vif-A3G interactions: Validation (AID 588379)
# How it was run: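 HeLa cells stably expressing Vif and A3G-eYFP, 700 cells/well, incubated overnight at 37 deg C, then exposed to compound overnight at 37 deg C. Inhibition of Vif-mediated degradation read as increased yellow fluorescence (Ex 488/Em 500-530) by laser-scanning cytometry.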
# [9] = molecular target: Rap guanine nucleotide exchange factor 3 (Homo sapiens) (UniProt O95398); assay: Confirmatory qHTS for antagonist of cAMP-regulated guanine nucleotide exchange factor 3 (EPAC1) (AID 1645880); note: nearly all actives have a fitted effect of over 55% in size
# How it was run: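 Nucleotide exchange uses 100 nM EPAC1, 250 nM RAP1B-BODIPY-GDP and 50 uM GDP, with compounds in a concentration-titration series. After 5 min at room temperature, fluorescence (480 nm ex/540 nm em) is read every 5 min for 30 min. Data are normalized to control ATA and DMSO.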
# [10] = molecular target: Rap guanine nucleotide exchange factor 3 (Homo sapiens) (UniProt O95398); assay: Confirmatory qHTS for agonist of cAMP-regulated guanine nucleotide exchange factor 3 (EPAC1) (AID 1645881);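 note: EPAC1 catalysed release of BODIPY-GDP from Rap1B seen as fluorescence loss; nearly all actives have a fitted effect of over 75% in size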
# [11] = molecular target: Rap guanine nucleotide exchange factor 4 (Homo sapiens) (UniProt Q8WZA2); assay: Confirmatory qHTS for agonist of cAMP-regulated guanine nucleotide exchange factor 4 (EPAC2) (AID 1645884);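 note: nucleotide exchange releases bodipy-GDP from Rap1 and this lowers its fluorescence; nearly all actives have a fitted effect of over 65% in size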
# Sequence of Rap guanine nucleotide exchange factor 4 (Homo sapiens) (Q8WZA2 whole entry, looked up): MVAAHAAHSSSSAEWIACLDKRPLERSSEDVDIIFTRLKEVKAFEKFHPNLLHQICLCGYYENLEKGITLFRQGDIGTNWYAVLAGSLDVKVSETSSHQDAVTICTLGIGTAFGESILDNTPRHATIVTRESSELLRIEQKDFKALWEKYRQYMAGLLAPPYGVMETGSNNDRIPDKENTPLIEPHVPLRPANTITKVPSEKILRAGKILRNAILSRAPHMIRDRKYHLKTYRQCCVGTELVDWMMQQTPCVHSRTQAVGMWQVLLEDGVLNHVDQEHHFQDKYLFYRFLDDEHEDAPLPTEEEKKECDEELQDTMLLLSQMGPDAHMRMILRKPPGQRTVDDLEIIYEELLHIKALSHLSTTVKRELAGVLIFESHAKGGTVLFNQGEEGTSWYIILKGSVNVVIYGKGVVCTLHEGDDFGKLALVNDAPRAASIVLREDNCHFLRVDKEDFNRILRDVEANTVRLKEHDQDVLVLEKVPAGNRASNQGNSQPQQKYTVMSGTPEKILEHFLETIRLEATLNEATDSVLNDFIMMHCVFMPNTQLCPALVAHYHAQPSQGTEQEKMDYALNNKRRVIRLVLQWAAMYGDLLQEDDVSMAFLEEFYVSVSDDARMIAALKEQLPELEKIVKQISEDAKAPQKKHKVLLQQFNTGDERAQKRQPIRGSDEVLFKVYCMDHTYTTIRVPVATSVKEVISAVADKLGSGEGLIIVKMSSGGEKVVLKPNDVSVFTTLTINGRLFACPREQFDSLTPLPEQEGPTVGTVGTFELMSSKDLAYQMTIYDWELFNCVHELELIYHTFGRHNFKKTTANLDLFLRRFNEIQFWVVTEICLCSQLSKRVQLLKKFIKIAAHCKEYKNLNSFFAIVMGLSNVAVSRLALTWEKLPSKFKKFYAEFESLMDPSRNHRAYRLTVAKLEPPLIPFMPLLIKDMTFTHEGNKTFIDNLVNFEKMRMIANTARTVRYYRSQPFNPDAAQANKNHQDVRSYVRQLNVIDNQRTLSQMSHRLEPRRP
# Sequence of Glucocorticoid receptor (Homo sapiens) (P04150 whole entry, looked up, the tested form may be a part): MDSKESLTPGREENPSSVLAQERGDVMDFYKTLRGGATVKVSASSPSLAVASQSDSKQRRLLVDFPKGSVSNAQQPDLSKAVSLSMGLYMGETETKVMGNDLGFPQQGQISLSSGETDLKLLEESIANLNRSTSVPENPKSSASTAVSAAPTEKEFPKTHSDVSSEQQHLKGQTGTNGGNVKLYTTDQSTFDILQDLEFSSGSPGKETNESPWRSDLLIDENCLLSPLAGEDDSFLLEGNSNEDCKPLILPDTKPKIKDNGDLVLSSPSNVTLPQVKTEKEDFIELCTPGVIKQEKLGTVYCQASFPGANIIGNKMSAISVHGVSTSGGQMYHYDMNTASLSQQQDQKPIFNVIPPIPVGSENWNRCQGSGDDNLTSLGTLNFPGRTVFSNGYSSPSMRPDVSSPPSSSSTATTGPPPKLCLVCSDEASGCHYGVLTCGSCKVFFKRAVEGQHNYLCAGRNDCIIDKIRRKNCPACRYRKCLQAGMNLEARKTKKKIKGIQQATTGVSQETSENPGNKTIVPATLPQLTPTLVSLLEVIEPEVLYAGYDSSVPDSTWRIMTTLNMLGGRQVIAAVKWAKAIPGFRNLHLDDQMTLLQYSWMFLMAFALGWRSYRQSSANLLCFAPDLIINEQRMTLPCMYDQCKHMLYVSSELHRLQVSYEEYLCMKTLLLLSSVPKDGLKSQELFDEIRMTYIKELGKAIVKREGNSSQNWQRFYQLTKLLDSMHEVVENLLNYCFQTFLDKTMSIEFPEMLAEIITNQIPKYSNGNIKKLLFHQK
# Sequence of Rap guanine nucleotide exchange factor 3 (Homo sapiens) (O95398 whole entry, looked up): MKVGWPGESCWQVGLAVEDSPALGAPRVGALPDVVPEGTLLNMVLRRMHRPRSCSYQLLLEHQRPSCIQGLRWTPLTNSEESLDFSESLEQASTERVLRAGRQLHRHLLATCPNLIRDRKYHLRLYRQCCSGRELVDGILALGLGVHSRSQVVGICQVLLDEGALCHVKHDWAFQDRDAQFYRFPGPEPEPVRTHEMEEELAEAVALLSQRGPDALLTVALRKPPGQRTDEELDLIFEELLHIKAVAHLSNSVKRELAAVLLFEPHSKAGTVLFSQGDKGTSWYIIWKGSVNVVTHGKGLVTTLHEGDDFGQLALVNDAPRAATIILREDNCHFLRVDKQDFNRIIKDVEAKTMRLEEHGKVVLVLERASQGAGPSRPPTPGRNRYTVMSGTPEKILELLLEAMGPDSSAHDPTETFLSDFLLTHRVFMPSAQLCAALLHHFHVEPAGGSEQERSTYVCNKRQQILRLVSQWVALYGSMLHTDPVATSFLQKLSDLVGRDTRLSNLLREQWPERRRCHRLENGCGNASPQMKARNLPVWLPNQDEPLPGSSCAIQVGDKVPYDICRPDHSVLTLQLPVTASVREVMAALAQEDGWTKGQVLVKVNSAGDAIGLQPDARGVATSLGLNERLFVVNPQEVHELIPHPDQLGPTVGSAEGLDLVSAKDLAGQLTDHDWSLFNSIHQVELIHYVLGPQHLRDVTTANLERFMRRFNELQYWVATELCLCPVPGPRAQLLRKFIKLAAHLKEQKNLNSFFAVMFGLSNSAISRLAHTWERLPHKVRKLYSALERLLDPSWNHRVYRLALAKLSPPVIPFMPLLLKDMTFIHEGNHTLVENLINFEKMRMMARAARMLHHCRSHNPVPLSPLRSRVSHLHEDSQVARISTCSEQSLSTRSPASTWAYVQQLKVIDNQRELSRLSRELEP
# Sequence of Cytochrome P450 1A2 (Homo sapiens) (P05177 whole entry, looked up): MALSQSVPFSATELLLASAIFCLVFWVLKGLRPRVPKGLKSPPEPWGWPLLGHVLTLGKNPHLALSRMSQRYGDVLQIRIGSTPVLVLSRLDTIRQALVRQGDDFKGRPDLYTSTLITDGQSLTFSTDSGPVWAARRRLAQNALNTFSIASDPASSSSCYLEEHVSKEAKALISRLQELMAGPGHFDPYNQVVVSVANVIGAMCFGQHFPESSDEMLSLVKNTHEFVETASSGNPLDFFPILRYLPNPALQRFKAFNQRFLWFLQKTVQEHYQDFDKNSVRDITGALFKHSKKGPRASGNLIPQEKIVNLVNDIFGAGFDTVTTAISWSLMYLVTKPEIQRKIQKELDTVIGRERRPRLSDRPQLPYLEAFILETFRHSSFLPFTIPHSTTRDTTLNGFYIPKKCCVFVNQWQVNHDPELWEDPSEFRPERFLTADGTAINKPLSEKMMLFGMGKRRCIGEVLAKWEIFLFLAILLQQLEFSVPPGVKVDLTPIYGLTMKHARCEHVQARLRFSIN
# Sequence of DNA dC->dU-editing enzyme APOBEC-3G (Homo sapiens) (Q9HC16 whole entry, looked up): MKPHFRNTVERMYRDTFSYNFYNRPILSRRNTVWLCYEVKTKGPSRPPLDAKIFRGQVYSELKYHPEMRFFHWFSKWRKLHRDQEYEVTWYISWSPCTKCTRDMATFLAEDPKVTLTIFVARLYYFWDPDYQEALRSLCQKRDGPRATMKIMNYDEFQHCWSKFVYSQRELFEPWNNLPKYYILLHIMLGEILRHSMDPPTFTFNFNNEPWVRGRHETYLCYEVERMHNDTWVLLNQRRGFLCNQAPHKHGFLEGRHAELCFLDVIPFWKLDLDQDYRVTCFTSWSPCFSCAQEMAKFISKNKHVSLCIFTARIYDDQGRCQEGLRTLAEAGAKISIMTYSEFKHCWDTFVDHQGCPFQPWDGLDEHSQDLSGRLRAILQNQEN
# Sequence of Cytochrome P450 2C19 (Homo sapiens) (P33261 whole entry, looked up): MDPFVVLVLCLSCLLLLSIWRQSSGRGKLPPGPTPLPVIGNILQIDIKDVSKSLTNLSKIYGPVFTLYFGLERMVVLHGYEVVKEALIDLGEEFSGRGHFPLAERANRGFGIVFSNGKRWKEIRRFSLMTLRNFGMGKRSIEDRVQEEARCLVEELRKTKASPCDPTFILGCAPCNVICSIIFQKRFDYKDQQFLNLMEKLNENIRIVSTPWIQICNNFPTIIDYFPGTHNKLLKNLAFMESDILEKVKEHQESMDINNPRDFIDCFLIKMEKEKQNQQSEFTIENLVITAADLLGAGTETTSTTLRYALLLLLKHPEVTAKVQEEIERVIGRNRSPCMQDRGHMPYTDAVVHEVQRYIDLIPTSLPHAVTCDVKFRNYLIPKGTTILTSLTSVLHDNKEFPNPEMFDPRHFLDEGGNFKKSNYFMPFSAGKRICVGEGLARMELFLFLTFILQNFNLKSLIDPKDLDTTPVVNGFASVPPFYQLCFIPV
compound,measurement,setting,value
C[C@@H](N)CCCP(=O)(O)O,Potency,[1],inactive
same,Potency,[2],inactive
CCC(=O)N[C@@H]1Cc2ccccc2[C@@H](c2ccccc2)C1,Potency,[3],15.8 µM (active)
same,Potency,[4],> 46 µM (inactive)
same,Potency,[5],> 46 µM (inactive)
same,Potency,[6],7.94 µM (active)
same,"activity change, negative = inhibition",[7]; at 57.5 µM (top of the series),10.8% (inactive)
same,max response,[7]; measured here: cell count channel max response,13.4%
same,max response,[7]; measured here: lipid channel max response,28.8%
same,Potency,[8],inactive
same,Potency,[1],inactive
same,Potency,[2],inactive
same,Potency,[9],inactive
same,outcome,[10],inactive
same,outcome,[11],inactive
CCCCCCCCC#CCC#CCC#CCCCC(=O)O,"activity change, negative = inhibition",[1],19.3% [at 6.83 µM] (inactive)
same,"activity change, negative = inhibition",[2],-14.3% [at 3.88 µM] (inactive)
C=C1/C(=C\C=C2/CCC[C@]3(C)C([C@H](C)CCCC(C)(C)O)CC[C@@H]23)C[C@@H](O)C[C@@H]1O (stereo partly specified),"activity change, negative = inhibition",[1],14.5% [at 6.83 µM] (inactive)
same,"activity change, negative = inhibition",[2],-19.4% [at 3.88 µM] (inactive)
NC(CC(=O)Nc1ccc(Oc2cc(F)c(F)cc2Br)cc1)C(=O)O (stereo unspecified),Potency,[1],inactive
same,Potency,[2],inactive
C/C(O)=C1\C(=O)[C@@H]2[C@H]3c4c[nH]c5cccc(c45)C[C@H]3C(C)(C)N2C1=O,Potency,[1],inactive
same,Potency,[2],inactive
CC(O)[C@@H](N)C(=O)O (stereo partly specified),Potency,[1],inactive
same,Potency,[2],inactive
NC1(C(=O)O)CCc2cc(P(=O)(O)O)ccc21 (stereo unspecified),Potency,[1],inactive
same,Potency,[2],inactive
COc1ccc(/C=C/C(=O)CC(=O)/C=C/c2cccc(O)c2OC)cc1O,Potency,[1],inactive
same,Potency,[2],inactive
N#C/C(=C\c1cc(Cl)cc(Cl)c1)c1cccnc1,Potency,[1],inactive
same,Potency,[2],inactive
